A selection: hits, their analogues and other compounds. The true share with any hit is near 6.5%.
HepG2 viability – kills HepG2 cells in TGF-b inhibitor counter-screen. HepG2 CAGA-GFP viability, ATP luminescence, 18 h. Potency, µM (titrated, usually from 46.1 µM), hits mostly cytotoxic. 410,000 compounds, 0.76% hits
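HepG2 CAGA-GFP cells (1000/well, DMEM with 1% FBS) received compound, then TGF-beta at 500 pg/mL final, and were incubated 18 hours at 37 degrees C. Viability was read by CellTiter-Glo luminescence. Media-only wells were set as complete cell-killing and DMSO as no toxicity.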
HT1080 IDH1KD tx – HT-1080 IDH1 knockdown cell toxicity (counter line). 360,000 compounds, 2% hits. HT-1080 IDH1 knockdown viability, ATP luminescence, 48 h. Potency, µM (titrated, usually from 46.1 µM), hits mostly cytotoxic. AID 686971
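Viability of IDH1-knockdown HT-1080 fibrosarcoma cells was assessed by CellTiter-Glo after 48 h at 37 °C with titrated compound; concentration-effect curves were classified by fit quality and response size.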
HT1080-NT tox – kills 2HG-producing HT-1080-NT fibrosarcoma cells. Potency, µM (titrated, usually from 46.1 µM), actives largely listed as cytotoxic. 360,000 compounds, 1.6% hits. HT-1080-NT fibrosarcoma viability, CellTiter-Glo ATP luminescence, 48 h;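 further: NT is the 2HG producing partner of a matched IDH1 knockdown line; nearly all actives have a fitted effect of over 55% in size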
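HT-1080-NT; 750 cells/well; 5% FBS RPMI; 48 h compound, 37 degrees C; CellTiter-Glo luminescence; curve fitting and curve-class assignment.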
TGFb inhibitor – TGF-b pathway inhibition | 410,000 compounds, 1.2% hits | HepG2 CAGA-GFP TGF-b/SMAD3 reporter, GFP fluorescence, 18 h; TGF-beta stimulated, 500 pg/mL final | Potency, µM (top dose mostly 46.1 µM), hits mostly inhibitors; further: nearly all actives have a fitted effect of over 65% in size
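HEPG2 CAGA-GFP cells (1000/well, DMEM with 1% FBS) were pre-incubated 2 h at 37 degrees C, given compound by pin tool, then stimulated with TGF-beta at 500 pg/mL final for 18 h before per-cell GFP fluorescence imaging.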
Giardia killer – kills Giardia lamblia; activity change, % at 7.66 µM, hits read low; 340,000 compounds, 0.15% hits; Giardia lamblia trophozoite viability; in the data active means activity change below about -80%; inconclusive means between about -30% and that limit;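 further: parasites exposed to compound for two days anaerobically before the ATP read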
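Giardia trophozoites, 100 cells per well, were exposed to compounds for 48 hrs at 37 deg C under anaerobic conditions; viability was then read as ATP content by bioluminescence after 15-30 min at room temperature.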
IL1B secr inh – inhibitors of inflammasome signaling (IL-1 beta secretion). activity change, % at 57.5 µM. THP-1 LPS/ATP IL-1B secretion, AlphaLISA, 16 h; stronger effect = lower value. 360,000 compounds, 4.7% hits. AID 743279; in the data active means activity change below about -50%; inconclusive means mostly about -30% to -49%
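THP-1 cells pretreated 1 hr with compounds (up to 57.5 uM final), then stimulated with LPS (250 ng/mL final) plus ATP (1.25 mM final); secreted IL-1B measured by AlphaLISA after 16 hr, decreased signal indicating inhibition.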
Each line names hits and unclear results; the compound was inactive in the other large screens. Unless noted, the call rests on the fitted dose curve; in most records, active means well fitted curve in the direction sought with a large enough effect; inconclusive means small, poorly fitted or top-dose-only effect, or another doubt; inactive means no such curve, though single readings can be large; an effect the other way counts as inactive or inconclusive.

COCCNC(=O)NC1(C(F)(F)F)Oc2ccc(Cl)cc2O1 (stereo unspecified)	HT1080 IDH1KD tx inconclusive, HT1080-NT tox inconclusive
CCN(c1ccccc1)S(=O)(=O)c1ccc(C(=O)Nc2cccc(NC(C)=O)c2)cc1	none
CC1CCCN(c2nc(-c3cccnc3)nc3scc(-c4ccccc4)c23)C1 (stereo unspecified)	IL1B secr inh -61
CCNC(=O)/C(C#N)=C/c1c(N2CCN(c3ccc(OC)cc3)CC2)nc2c(C)cccn2c1=O	IL1B secr inh -62
Oc1ccccc1CNc1ccc(OC(F)(F)F)cc1	HT1080 IDH1KD tx inconclusive, HT1080-NT tox 18µM, TGFb inhibitor inconclusive, IL1B secr inh -89
CNc1ccc(C=C2C=Cc3ccccc32)cc1	TGFb inhibitor inconclusive, IL1B secr inh -73
COc1cccc(C(=O)N2CCN(Cc3cc(Br)ccc3OC)CC2)c1	IL1B secr inh -51
CC(C)n1cc(CN2CCC(C(=O)Nc3ccc(Oc4ccccc4F)cc3)CC2)cn1	HT1080 IDH1KD tx 21µM, HT1080-NT tox inconclusive, TGFb inhibitor inconclusive
COc1ccc(C2NCCc3c2[nH]c2ccccc32)cc1CN1CCc2cc(OC)c(OC)cc2C1C (stereo unspecified)	HT1080 IDH1KD tx inconclusive, HT1080-NT tox 18µM
OCCN(CCO)CC(O)CN(c1ccccc1)c1ccccc1 (stereo unspecified)	none
Cc1noc(C)c1COC(=O)CN(C)S(=O)(=O)c1ccc(Cl)cc1	none
CC(=O)c1ccc(NC(=O)C(C)OC(=O)/C=C/c2ccco2)cc1 (stereo unspecified)	HT1080 IDH1KD tx inconclusive, HT1080-NT tox 16µM
Cc1ccc2cccc(NC(=S)NC(=O)c3ccn(C)n3)c2n1	HT1080 IDH1KD tx 7.9µM, HT1080-NT tox 7.9µM
COc1cc2nc(Cl)nc(NC3CCN(Cc4ccccc4)CC3)c2cc1OC	none (no result: HepG2 viability, TGFb inhibitor, Giardia killer, IL1B secr inh)
COc1ccccc1NC(=O)N1CCC(NC(=O)C2CCCCC2)CC1	none
O=S(=O)(NCc1ccccc1)c1cccc2nonc12	none
COc1cc2c(cc1OC)C(Cc1ccc(O)cc1)N(C)CC2 (stereo unspecified)	none
COC(=O)c1ccc(C(C(=O)NCc2ccccc2)N(Cc2ccco2)C(=O)c2cnccn2)cc1 (stereo unspecified)	IL1B secr inh -59
CC(=O)c1cccc(Nc2nc(-c3cccc([N+](=O)[O-])c3)cs2)c1	HT1080 IDH1KD tx inconclusive
O=C(NCC(c1cccnc1)N1CCc2ccccc2C1)C(=O)Nc1ccc(Cl)cc1 (stereo unspecified)	TGFb inhibitor inconclusive (no result: HT1080 IDH1KD tx, HT1080-NT tox, Giardia killer, IL1B secr inh)
COc1ccc(S(=O)(=O)N(C)C2CCS(=O)(=O)C2)cc1OC (stereo unspecified)	none
CC(=O)Oc1ccc(C23c4ccccc4C2(OC(C)=O)c2cc(OC(C)=O)ccc23)cc1 (stereo unspecified)	HT1080 IDH1KD tx 7.31µM, HT1080-NT tox 7.31µM, TGFb inhibitor inconclusive, IL1B secr inh -92.6
CCOC(=O)Nc1ccc2c(c1)N(C(=O)CCN1CCOCC1)c1ccccc1S2=O (stereo unspecified)	HT1080-NT tox inconclusive, IL1B secr inh -63
CCOc1ccc(-n2c(SCc3cc(=O)oc4cc(C)ccc34)nnc2-c2cccnc2)cc1	IL1B secr inh -54
CC(C)(C)c1ccc(C(=O)Nc2ccc(O)c3c(=O)cc(-c4ccccc4Cl)oc23)cc1	none
CC(C)Oc1ccc(CC2CCC(=O)N(C)C2=O)cc1 (stereo unspecified)	HT1080-NT tox inconclusive
Cc1c(CN(C)C)c2c(n1C)C(=O)c1ccc(Br)cc1-2	HT1080-NT tox inconclusive (no result: IL1B secr inh)
Cc1ccccc1Cn1c(CN2CCc3ccccc3C2)nc2c1c(=O)n(C)c(=O)n2C	HT1080 IDH1KD tx inconclusive, HT1080-NT tox inconclusive, TGFb inhibitor inconclusive, IL1B secr inh -59
CCOC(=O)Nc1ccc2c(c1)N(C(=O)CN)c1ccccc1CC2	TGFb inhibitor inconclusive, IL1B secr inh -63.4
Cc1ccc(C)c2nc3sc(C(=O)O)cc3cc12	HT1080-NT tox inconclusive
COC(=O)Cc1ccc(NC(=S)NC2CC2)cc1	none
Cc1nc2cc(N=NC3=C(O)CCCC3=O)ccc2s1	none
O=C(NCc1ccco1)c1ccc(COc2cccc3ccccc23)cc1	IL1B secr inh -60
Cc1ccc(C(C)C)c(OCC(=O)NCC(c2cccs2)N2CCOCC2)c1 (stereo unspecified)	IL1B secr inh inconclusive
O=C(N/N=C/c1cn(-c2cccs2)nc1-c1ccccc1)c1ccc(O)cc1	none
COC(=O)C1CCN(Cc2cn(Cc3ccccc3)nc2-c2cc3ccccc3o2)CC1	none
CCN(CC)CCCn1c2c(c(SCC(=O)Nc3ccc(C)c(F)c3)nc1=O)CCC2	IL1B secr inh -67
Cc1ccc(C)n1-c1ccc(-c2ccnc(N)n2)cc1	IL1B secr inh -83
Cc1ccc(C(=O)N2C(CC(=O)Nc3ccc(Cl)cc3)C(=O)NC3CCCCC32)cc1 (stereo unspecified)	HT1080 IDH1KD tx 5.2µM, HT1080-NT tox 5.8µM
CC(C)NCC(O)COc1ccc(Br)cc1 (stereo unspecified)	none
CCc1nnc(NC(=O)c2sc3nc4c(cc3c2N)CCCCCC4)s1	HT1080 IDH1KD tx inconclusive, HT1080-NT tox inconclusive, TGFb inhibitor inconclusive, IL1B secr inh -72
CCOc1ccc(NC(=O)C(Cc2ccccc2)NS(=O)(=O)c2ccc3c(c2)oc(=O)n3C)cc1 (stereo unspecified)	none (no result: HT1080 IDH1KD tx, HT1080-NT tox, Giardia killer, IL1B secr inh)
Cc1ccc(OCc2nnc(SCC(=O)O)n2-c2ccccc2)cc1	none
COc1cccc(-c2nnc(Nc3nc4c(F)cccc4s3)o2)c1	HT1080 IDH1KD tx 6.3µM, HT1080-NT tox 7.9µM, TGFb inhibitor inconclusive, Giardia killer inconclusive
CCCN1CCC(=O)N([C@H](CSc2ccc(C)cc2)c2ccccc2)CC1	none
Cn1c2ccccc2c(=O)c2c(=O)n(Cc3ccco3)c(-c3ccc(F)cc3)nc21	HepG2 viability 20µM, HT1080 IDH1KD tx inconclusive
CCOc1ccc(S(=O)(=O)Nc2ccc(C(=O)NCC(c3ccc(OC)cc3)N3CCOCC3)cc2)cc1 (stereo unspecified)	none
Cc1ccc(O)c(NC(=O)CSc2ccc(Cl)cc2)c1	TGFb inhibitor inconclusive, IL1B secr inh inconclusive
O=C(Oc1c(CN2CCOCC2)cc(Cl)c2cccnc12)c1ccc(F)cc1	HT1080 IDH1KD tx inconclusive, HT1080-NT tox inconclusive, TGFb inhibitor inconclusive
CN1C=CC=C/C1=C1\SC(=S)N(C2CCCCC2)C1=O	none
O=C(Nc1ccc([N+](=O)[O-])cc1)c1cccc(S(=O)(=O)Nc2cccnc2)c1	HT1080-NT tox inconclusive
NC(c1csc(Nc2ccc(C(=O)c3ccccc3)cc2)n1)c1ccccc1Cl (stereo unspecified)	HT1080 IDH1KD tx inconclusive, HT1080-NT tox inconclusive, TGFb inhibitor inconclusive (no result: Giardia killer)
OCC1(CCOc2ccccc2)CCN(Cc2cn[nH]c2-c2ccc(F)cc2)CC1	HT1080 IDH1KD tx 23µM, HT1080-NT tox inconclusive, TGFb inhibitor inconclusive, IL1B secr inh -57
CCCCn1c(CN2CCN(c3cccc(Cl)c3)CC2)nc2c1c(=O)[nH]c(=O)n2C	HT1080 IDH1KD tx 3.5µM, HT1080-NT tox 5µM, TGFb inhibitor inconclusive
CC(CC(=O)Nc1ccc2c(c1)c(=O)n(C)n2-c1cccs1)c1ccccc1 (stereo unspecified)	HT1080 IDH1KD tx 4.1µM, HT1080-NT tox inconclusive (no result: Giardia killer)
CC(C(=O)N(C)Cc1cccc(F)c1)N1CCN(S(=O)(=O)c2ccc3c(c2)OCCCO3)CC1 (stereo unspecified)	TGFb inhibitor inconclusive, IL1B secr inh -59
